Screens (PubChem)
TDP-43 yeast inh – TDP-43 toxicity inhibition in yeast | AID 652104 | TDP-43 expressing yeast growth rescue, BacTiter-Glo, 24 h | Potency, µM (doses to about 46.1 µM), for the others: top-dose growth rescue (activation), actives largely listed as activators | 410,000 compounds, 1.8% hits; further: % of control where 0% means no effect; nearly all actives have a fitted effect of over 50% in size
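Yeast expressing TDP-43 (pregrown in raffinose, seeded at OD600=0.02 in galactose medium) exposed to compounds 24 hr at 30 deg C. Growth read by BacTiter-Glo luminescence; rescue of toxicity appears as increased signal.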
aSyn rescue – inhibitors of alpha-synuclein toxicity in yeast; 370,000 compounds, 0.14% hits; Yeast expressing alpha-synuclein, growth rescue, BacTiter-Glo, 24 h; Potency, µM (highest dose often 46.1 µM), for the others: top-dose growth rescue (activation), most hits filed as activators; AID 652106; further: % of control where 0% means no effect; nearly all actives have a fitted effect of over 65% in size
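Screening used galactose-induced yeast with toxic alpha-synuclein levels, exposed to compound for 24 hr at 30 deg C. Cell growth, read with BacTiter-Glo luminescence, gave the measured signal.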
Abeta yeast res – compounds reversing amyloid beta toxicity in yeast; yeast expressing A-beta42, growth rescue, OD600, 48 h; response scale: 0% DMSO, 100% iron-clioquinol control; Potency, µM (doses to about 46.1 µM), most hits filed as activators; 410,000 compounds, 0.063% hits; AID 1347071; further: nearly all actives have a fitted effect of over 55% in size
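Yeast growth medium received pinned compounds, then yeast cells expressing toxic A-beta were added; plates incubated at 30 C for 48 hr. Growth read as absorbance at 600 nm, normalized to DMSO and equimolar FeCl3 plus clioquinol controls.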
FUS suppressor – FUS proteinopathy suppression in yeast | Potency, µM (highest dose often 76.6 µM), hits mostly activators | 390,000 compounds, 0.24% hits | S. cerevisiae FUS-expressing, growth rescue, OD600, 24 h | AID 1347120;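 further: plate controls were DMSO vehicle for no effect and reference control for full effect; nearly all actives have a fitted effect of over 55% in size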
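FUS-expressing yeast, raffinose-pregrown, induced in 2% galactose minimal medium at OD 0.005; compounds in a dilution series, 24hr at 30C. Growth restoration read as absorbance at 600 nm. CP55940 positive control, DMSO negative.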
Mito fusion act – inhibitors of mitochondrial division or activators of mitochondrial fusion; S. cerevisiae fusion-defective mutant growth rescue, CellTiterGlo 48 h; 320,000 compounds, 0.23% hits; Potency, µM (series often up to 46.1 µM), for inactives: at the highest dose growth rescue (activation), usual class: activators; further: % of control where 0% means no effect; nearly all actives have a fitted effect of over 45% in size
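S. cerevisiae fusion-defective temperature-sensitive mutants (e.g. fzo1-1, mgm1-5) grown 48 h at 37C in YPEG (ethanol/glycerol non-fermentable) medium with 23 nl compound per well; growth rescue read as CellTiterGlo luminescence.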
An asterisk follows results filed as active; i = inactive; ? = inconclusive; . = not tested or not shown; [ ] = another dose, or the depositor's remark. Only some compounds are listed: those with a hit (about 2.2% of all), similar ones and a draw of the others. The call rests on the fitted dose curve; in most records, active means well fitted curve in the direction sought with a large enough effect; inconclusive means small, poorly fitted or top-dose-only effect, or another doubt; inactive means no such curve, though single readings can be large; an effect the other way counts as inactive or inconclusive. Potency means the concentration at half of the fitted maximal effect.

SMILES | TDP-43 yeast inh | aSyn rescue | Abeta yeast res | FUS suppressor | Mito fusion act
COc1ccc(-c2cc(C(F)(F)F)nc(SCC(=O)Nc3ccc(O)cc3)n2)cc1OC | 0% | 1% | i | i | .
Cc1oc(-c2ccccc2F)nc1CSCC(=O)N1CCN(c2ccccc2)CC1 | 32µM* | . | i | i | .
O=S(=O)(NCCc1csc(-c2cccnc2)n1)c1cccs1 | 20% | -12% | ? | i | 1%
O=C1CSC(c2ccc(Cl)c(Cl)c2)N1c1nccs1 (configuration not stated) | 14µM* | 1%[1.84 µM] | i | i | 12%
COc1cccc(OC)c1C(=O)NCCc1csc(-c2ccc(Cl)cc2)n1 | 22µM* | . | i | i | .
CCCN(C(=O)c1cc2c(=O)oc3ccccc3c2s1)c1ccccc1C | -3% | . | i | i | .
COC(=O)[C@@]12CCCCN1[C@H](c1ccc(SC3CCCCC3)c(OC)c1)[C@@H]1C(=O)N(C)C(=O)[C@@H]12 | 20% | ? | i | i | 13%
COC(=O)[C@]12C[C@H](CC(=O)NCCC(C)C)C(=O)N(Cc3ccccc3)C1=C[C@H](COCc1ccccc1)O[C@@H]2C | . | . | . | i | .
O=C(N/N=C/c1ccccn1)c1[nH]c2ccc([N+](=O)[O-])cc2c1-c1ccccc1 | 27% | ? | i | 32µM* | 3%
NC(=O)/C=C/C(=O)Nc1ccc(Cl)cc1 | 20µM* | 15% | i | i | -24%
O=C(O)c1ccc(C2CCCCC2)cn1 | 13µM* | ? | i | i | -8%
COc1cc(NC(=S)NCCN2CCOCC2)cc(OC)c1OC | -13% | -9% | 25µM* | i | 3%
CCOC(=O)c1ccc2oc(=O)n(Cc3ccccc3)c2c1 | 7.9µM* | . | i | i | .
Cc1noc(C)c1COC(=O)Cc1ccc(Cl)c(Cl)c1 | 10µM* | 25% | i | i | -3%
COc1cc(/C=C/c2ccc3cccc(O)c3n2)cc(OC)c1OC | 22% | -10% | i | i | 30%
CCS(=O)(=O)n1nc(-c2ccco2)nc1SC | 10% | -17% | i | i | -4%
COc1ccc(C(=O)N2CCC2)cc1S(=O)(=O)NCc1ccc(Cl)cc1 | 16% | -6% | i | i | .
N#Cc1ccc(C(=O)OCC(=O)Nc2cccnc2Cl)cc1 | 4% | 0% | i | i | -6%
COc1ccc(Cc2c(-c3ccccc3)nc3ccc(Br)cn23)c(C)c1 | 26% | 10% | i | i | .
CC(C)(C)c1ccc(C(=O)N2CCC2(C)C(=O)Nc2cccc3ccccc23)cc1 (configuration not stated) | 1% | 12% | i | ? | .
O=C(Oc1ccccc1)N1CCCCC1 | 4% | ? | i | i | .
O=C(Nc1cccc(C(F)(F)F)c1)c1ccc(Cn2cc(Br)cn2)o1 | 13µM* | -12% | i | i | -1%
CCOc1ccc2c(c1)-c1c(ssc1=S)C(C)(C)N2 | 22µM* | 1% | i | i | 11%
O=C(C1CCN(S(=O)(=O)Cc2ccccc2)CC1)N1CCN(c2ccc(F)cc2)CC1 | 22µM* | . | i | i | .
C[C@@]12C(=O)Nc3ccc(Cl)cc3C(=O)N1[C@H]1c3cc(Br)ccc3OC[C@@H]1[C@@H]2c1ccccc1 | 10% | 10% | i | 28µM* | .
SMILES | TDP-43 yeast inh | aSyn rescue | Abeta yeast res | FUS suppressor | Mito fusion act
Cc1nc(-c2ccc(F)cc2)sc1CCNC(=O)Cc1ccc(F)cc1 | ? | . | i | i | .
O=C(NC(=S)Nc1ccc(F)c(Cl)c1)C1CC1 | 3.2µM* | -13% | ? | i | 11%
Cc1ccc(C(=O)Nc2ccccc2NC(=O)c2ccc(C)o2)o1 | 6% | -8% | i | i | -2%
O=C(NCCc1ccc(OC(F)F)cc1)C1CC(=O)N(c2ccc3c(c2)OCCO3)C1 (configuration not stated) | -3% | 11% | i | i | -7%
COCCNc1nc(Oc2cccc(F)c2)c2sccc2n1 | ? | -3% | i | i | .
COC(=O)c1ccc2nc(-c3ccc(OC)c(OC)c3)c(Cc3ccc(C)cc3)n2c1 | 22µM* | 6% | i | i | .
CC(=O)Oc1ccc(-c2csc(Nc3ccc(Cl)cn3)n2)cc1 | 13µM* | -13% | i | i | -17%
Clc1cccc(-n2ncc3c(NC4CCCCCC4)ncnc32)c1 | 35µM* | . | i | i | .
CC1(C(=O)NCc2cccs2)CCN1CCc1ccccc1 (configuration not stated) | 8% | -1% | i | i | .
C=CCOc1ccc(/C=C/C(C)=N\O)cc1 | 10µM* | . | i | i | -2%
CCc1c(C)sc(NC(=O)C2CCCO2)c1C#N (configuration not stated) | 22µM* | -8% | i | i | 1%
CCCCOc1ccc(S(=O)(=O)NNC(=O)c2cc3ccccc3o2)cc1 | -7% | 0% | i | . | 11µM*
COc1ccccc1C=C1SC(=S)NC1=O | -15% | -7% | i | . | .
C/C=C/C=C/C(=O)OC(C)C(=O)Nc1cc([N+](=O)[O-])ccc1OC (configuration not stated) | 13µM* | -1% | i | i | 7%
CCN(CC(=O)N1CCN(Cc2ccccc2)CC1)S(=O)(=O)c1ccc(C)cc1 | 6% | 4% | i | i | -3%
N/C(=N\OC(=O)c1ccc2c(c1)OCO2)c1ccc(Cl)cc1 | 3.2µM* | -41% | i | i | 11%
CC(O)(c1ccccc1)c1nc(-c2cccc(C#N)c2)cs1 (configuration not stated) | 20µM* | -1% | ? | i | .
COc1ccc(S(=O)(=O)c2cn(Cc3ccccc3)c3cc(N4CCCC4)c(F)cc3c2=O)cc1 | -6% | . | i | i | .
O=C(N/N=C1/C(=O)c2cccc3cccc1c23)c1ccc(Cl)cc1 | 18µM* | ? | ? | i | 4%
CCCCn1cnc2c(=O)[nH]ccc21 | . | . | . | i | .
CN(C)/C=C(\C#N)c1nc2ccccc2[nH]1 | -11% | -4% | i | i | -1%
COc1ccc(Sc2nc(-c3ccccn3)ncc2OC)cc1 | 2% | 13% | ? | i | 9%
COc1ccc(/C=C/C(=O)c2ccccn2)cc1 | -1%[9.22 µM] | -9% | i | i | 11%
